# Assay results: PubChem BioAssay AID1259417 (TB Discovery Research, Infectious Disease Research Institute, 2018)
# Out of some 1,100 compounds screened, about 760 (69%) were called active. No rule for the calls is given here. So high a share suggests a set chosen from earlier hits. Some of the results follow.
# Assay: M. tuberculosis growth inhibition, HTS (AID 1259417);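 also: bacteria grown with compound for 5 days at 37 °C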
# Conditions: stronger effect = higher value, concentration not given here
# [1] = M. tuberculosis DsRed fluorescence growth inhibition
# [2] = M. tuberculosis growth inhibition
Compound,inhibition [1],inhibition [2]
Cc1ccc(-c2nnc(NC(=O)c3ccccc3Cl)o2)c(C)c1,24.1% (active),62.8%
c1ccc(C2=Nc3ccccc3OC2)cc1,97.6% (active),97.5%
O=C(Nc1ccc(Cl)c(C(F)(F)F)c1)c1csc2c1CCCC2,1.18% (inactive),-27.8%
COc1cccc(NC(=O)CSc2nnc(-c3ccc(Br)cc3)o2)c1,17.3% (inactive),19.2%
CCN(CC)c1ccc(NC(=O)c2ccc([N+](=O)[O-])o2)c(C)c1,98.8% (active),99.7%
CCC(C)c1ccc(O)c(NC(=S)NC(=O)c2ccc(-c3ccc(Cl)cc3)o2)c1 (stereo not given),74.3% (active),78.2%
Cc1cc(NS(=O)(=O)c2ccc(NC(=O)c3ccc(C(C)(C)C)cc3)cc2)no1,19.1% (inactive),12.2%
CCCCn1c(O)c(/C=C2\C=CC=N2)c(=O)[nH]c1=O,58.2% (active),89.6%
COC(=O)C(CC(C)C)NC(=O)/C=C/c1ccccc1Cl (stereo not given),11.6% (inactive),28.6%
O=C(COc1ccc(-c2ccccc2)cc1)OC1CCCCC1,26.1% (active),58.6%
COc1cccc(C(=O)Nc2nnc(-c3ccc(Cl)cc3)o2)c1,35.6% (active),70.5%
O=C(Nc1nnc(-c2ccc(Cl)cc2)o1)C1CCCCC1,0.632% (inactive),5.51%
O=C(Nc1nnc(-c2ccc(F)cc2)o1)c1ccco1,26% (inactive),16.6%
CCOC(=O)CSc1nnc(-c2ccc(Cl)cc2Cl)o1,78.6% (active),85.5%
CC(C)(C)c1ccc(C(=O)Nc2nnc(-c3cccnc3)o2)cc1,83.8% (active),89.3%
O=C(CCN1C(=O)c2ccccc2C1=O)Oc1cccc2cccnc12,99.5% (active),100%
COC(=O)COc1ccc(-c2ccccc2)cc1,48.7% (active),85.1%
Cn1nc([N+](=O)[O-])nc1Sc1ncnn1-c1ccccc1,97.1% (active),95%
Cc1ccc(C(C)C)c(OCc2nn(CC(=O)c3ccc(OC(F)F)cc3)c3[n+]2CCCCC3)c1,100% (active),99.1%
COC(=O)c1ccc(CSc2nnc(-c3ccncc3)o2)o1,14.3% (active),39.6%
CCOc1ccc(NC(=O)CSc2nnc(-c3ccccc3Cl)o2)cc1,13.5% (inactive),-1.29%
COc1cc2c(cc1NC(=O)Nc1ccc(Cl)cc1)oc1ccccc12,0.315% (inactive),-15.8%
COc1cccc(OCC(=O)c2ccc(Br)cc2)c1,-3.18% (inactive),-10.7%
CCOC(=O)C1CCN(C2=NC(=O)C(=Cc3ccc(Cl)cc3Cl)S2)CC1,51.5% (active),55.8%
CCc1ccccc1-n1c(=O)oc2ccc(Cl)cc2c1=O,101% (active),100%
